Measurements taken from PubChem BioAssay AID2187 (The Scripps Research Institute Molecular Screening Center, 2009).
Among all 1,300 compounds or so, about 1,200 (92%) were called active. The set was probably picked from earlier hits. Not all results are given here. A number with no mark means an inactive call.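 The calls were made as follows: active = inhibition of the VIM-2 beta-lactamase enzyme above about 11% from the earlier first-round screen (limit read from the data); inactive = the rest.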

Tested on: VIM-2 metallo-beta-lactamase (Pseudomonas aeruginosa)
Experiment: inhibition of VIM-2 nitrocefin hydrolysis – biochemical, epi-absorbance, hits shared with IMP-1 screen, confirmation (AID 2187);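 also: 0% = VIM-2 with DMSO and 100% = buffer wells without enzyme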
Conditions: purified VIM-2, nitrocefin hydrolysis, at 5.6 µM, hits give high values

SMILES	inhibition
O=c1[nH]c(-c2ccccc2)c(-c2ccccc2)[nH]1	45.7% (active)
Cc1cc(NCc2ccco2)n2c(nc3ccccc32)c1C#N	53% (active)
Nc1cccc2c1C(=O)N(Cc1nnc(-c3ccccc3Br)o1)C2=O	18.7% (active)
CN(C)CCNc1ccc(-c2n[nH]c(=O)c3ccccc23)cc1[N+](=O)[O-]	84.4% (active)
CCN1CCCC1CNC(=O)c1cc2c(=O)n(C)c3ccccc3c2n1C (configuration not stated)	32.5% (active)
CC(C)(C)CC(=O)Nc1nnc(SCC(=O)NCc2cccs2)s1	27.4% (active)
CCOc1cc(/C=C2\SC(N3CCCCC3)=NC2=O)ccc1O	19% (active)
Cc1ccc2nc(C)c3c(c2c1)N(c1ccccc1)CC3	25.2% (active)
CCN(CC)c1ccc2cc(C(N)=O)/c(=N\NC(=O)c3ccncc3)oc2c1	37.4% (active)
COc1ccc(/C=N/N(C)C2=NS(=O)(=O)c3ccccc32)cc1OC	20.6% (active)
CCOCCCNc1c(CC)c(C)c(C#N)c2nc3ccccc3n12	20.6% (active)
CN1CCN(c2ccc(NC(=O)c3ccc4c(c3)[nH]c(=O)n4Cc3ccc(F)cc3)cc2)CC1	33.6% (active)
Cn1c(-c2sccc2OCc2cccc(C(F)(F)F)c2)n[nH]c1=S	37.3% (active)
Clc1cc(-c2ccc(/C=N/n3cnnc3)o2)ccc1Br	57% (active)
CC(=O)c1ccc(-c2ccc(Cn3c(C)nc4cc(N)c(C)nc43)cc2)cc1	26.6% (active)
Cc1nc2ccccc2c2oc(C(=O)NCCCN3CCC(C)CC3)cc12	29.2% (active)
COC(=O)c1ccc(-c2noc(CN(Cc3ccccn3)CC3CCCO3)n2)cc1 (configuration not stated)	26.8% (active)
CCOC(=O)N1CCN(C(=O)C2CCN(c3ncnc4c3sc3cccc(F)c34)CC2)CC1	22% (active)
COc1ccc(CCn2c(=N)c(C(=O)NCC3CCCO3)cc3c(=O)n4cccc(C)c4nc32)cc1OC (configuration not stated)	27.6% (active)
Cc1cccn2c(=O)c(C=O)c(Nc3ccc(S(N)(=O)=O)cc3)nc12	26.6% (active)
COc1nc(N=C(N)N)nc2c(C)cccc12	24.9% (active)
O=C(NCCCN1CCOCC1)c1cnn2c(-c3ccccc3)cc(-c3ccccc3)nc12	45.4% (active)
COc1cc(-c2nn3c(-c4cccc(C)c4)nnc3s2)cc(OC)c1OC	22.1% (active)
CNC(=O)c1ccsc1NC(=O)c1ccc(S(=O)(=O)N2CCOCC2)cc1	26.7% (active)
O=C1Nc2cc(C(=O)N3CCC(N4CCCCC4)CC3)ccc2S/C1=C\c1ccccc1	38.5% (active)
O=C(NC(=S)Nc1ccccc1C(=O)O)c1ccc(-c2ccc(Br)cc2)o1	8.47% (active)

SMILES	inhibition
COC(=O)c1c(NC(=O)c2ccc(S(=O)(=O)N3CCOCC3)cc2)sc2c1CCN(C(C)C)C2	71.3% (active)
Cc1cc(-c2ccc(/C=N/n3cnnc3)o2)c([N+](=O)[O-])cc1C	69.9% (active)
Nc1nnc2c(C(F)(F)F)nc3ccccc3n12	21.3% (active)
CC(NS(=O)(=O)c1ccccc1)c1n[nH]c(=S)n1-c1ccccc1 (configuration not stated)	28.1% (active)
Cc1ccc(Cl)cc1-c1ccc(/C=N/n2cnnc2)o1	41.2% (active)
CCN1CCN(C(=O)Cn2nc(C)n3c(cc4c(OC)cccc43)c2=O)CC1	41.4% (active)
CCCc1ccc(OCCNC(=O)c2ccco2)cc1	0.92%
CCN1CCN(CCNC(=O)c2ccc3c(c2)NC(=O)/C(=C\c2ccc(OC)c(OC)c2)S3)CC1	30.4% (active)
NC(=O)C1CCN(C(=O)COc2ccc3c4c(c(=O)oc3c2)CCC4)CC1	22.5% (active)
Cn1c(=O)c2c(nc(N3CCOCC3)n2CCNC2=NCCC2)n(C)c1=O	28% (active)
Cn1c2ccccc2c(=O)c2c(O)cccc21	38.6% (active)
CCN(CC)CCOc1ccc2c(c1)C(=NNC(=O)c1ccccn1)c1cc(OCCN(CC)CC)ccc1-2	43.4% (active)
COc1cc(NC(=O)C2=C(C)OCCS2)c(Cl)cc1C(=O)NCCN1CCN(C)CC1	34.3% (active)
CCC1CCCCN1CCCNC(=O)c1cc2c(Cl)nc3ccccc3c2s1 (configuration not stated)	32.2% (active)
CCc1cc(=O)oc2cc(C)cc(OCC(=O)N3CCC[C@@H]3C(=O)O)c12	19.7% (active)
COc1ccc(Nc2cc(C)nc(-n3nc(C)cc3C)n2)cc1	25.1% (active)
C=CCn1c(-c2ccccc2OCC)n[nH]c1=S	24.7% (active)
COc1ccc(-c2nn3c(-c4ccccc4)nnc3s2)cc1OC	34.6% (active)
COc1cc(/C=N/Nc2nn3cnnc3c3ccccc23)cc(OC)c1OC	53.9% (active)
COc1ccc(Cc2nnc(NS(=O)(=O)Cc3ccccc3)s2)cc1	21.1% (active)
CC1CCCC(C)N1CCCNC(=O)c1cc2c(=O)n(C)c3ccccc3c2n1C (configuration not stated)	29.3% (active)
CCOc1cc(/C=C2\SC(N3CCCC(C)C3)=NC2=O)ccc1O (configuration not stated)	20.7% (active)
Fc1ccc(-c2ccc(CNCc3ccccn3)o2)cc1Cl	54.3% (active)
O=C(COc1cc2oc(=O)c3c(c2cc1Cl)CCC3)NCCCN1CCOCC1	34.9% (active)
Cc1cc([N+](=O)[O-])c(-c2ccc(/C=N/n3cnnc3)o2)cc1Cl	67.5% (active)
Cc1cc(C)c2nc3nc(C)cc(C)c3c(N)c2c1	28.1% (active)
